# ± gives the standard deviation of the averaged measurements. Whole data set: some 33,000 sequences, median “E-score (rank enrichment, -0.5 to 0.5)” near -0.0068, cut for the highest 2% near 0.24. The list comes from a sample in which the highest values are over-represented; it also holds similar and randomly drawn sequences.
# System: muMax20 (Max(13-93) K31hArg/K57hArg, M65Nle)
# Assay: PBM 8-mer E-score (E-score (rank enrichment, -0.5 to 0.5)); higher = stronger preferential binding
# Experimental: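 Protein binding microarray (universal PBM chip covering all 10-mers in fixed probe flanks) with chemically synthesized human Max(13-93) bHLH-LZ analogs (not full-length Max) bearing noncanonical residues (hArg, Tha, Aib, Nle at 65) and aromatic Cys staples. Read-out per 8-mer (and its reverse complement): E-score (rank-based enrichment, -0.5 to 0.5) and Z-score of median probe intensity.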
row,Sequence,PBM 8-mer E-score
1,AAGTCATT,0.131 ± 0.027
2,AATTATTA,0.309 ± 0.036
3,CGCCGTGA,-0.131 ± 0.031
4,AATGCTAA,0.12 ± 0.033
5,CCGTGCAC,0.0347 ± 0.013
6,TATGGAAA,0.148 ± 0.034
7,ACCAAAAT,0.168 ± 0.03
8,AAATATTC,0.249 ± 0.0014
9,ACGCGTGG,0.183 ± 0.12
10,CATGCCAA,0.158 ± 0.078
11,CAGTGGCC,-0.25 ± 0.067
12,ACTAATAG,0.191 ± 0.025
13,AGCATTAC,-0.0675 ± 0.077
14,ATCGCGCG,0.0373 ± 0.16
15,CTCCTAGC,-0.136 ± 0.081
16,GACATGTA,0.24 ± 0.067
17,TAAATATA,0.246 ± 0.014
18,GGGTTCCA,-0.11 ± 0.023
19,ACCACGCA,-0.00629 ± 0.023
20,ACACGTCG,-0.148 ± 0.048
21,ATCCTAGG,-0.193 ± 0.037
22,ACATGCGC,0.17 ± 0.0097
23,CACCGGCA,-0.12 ± 0.023
24,CCTCCTAC,-0.0317 ± 0.12
25,ACGCCATA,0.0949 ± 0.073

row,Sequence,PBM 8-mer E-score
1,CATACACG,0.166 ± 0.029
2,ACTATATC,0.273 ± 0.02
3,ACGTGATG,0.294 ± 0.05
4,CATTCGGG,-0.0351 ± 0.075
5,CTTATATA,0.226 ± 0.043
6,AGTAGCTC,-0.0686 ± 0.0062
7,CTAACTCA,0.0355 ± 0.056
8,AATGGTAA,0.27 ± 0.071
9,CATATACC,0.0712 ± 0.07
10,CAGGGCAC,-0.0777 ± 0.0056
11,TACGTGAA,0.144 ± 0.01
12,AATCACGA,0.00734 ± 0.13
13,AAACTGGA,0.098 ± 0.12
14,GAGTGCCC,-0.0978 ± 0.005
15,AACATTGA,0.0179 ± 0.032
16,CACGTGCG,0.462 ± 0.035
17,GCTGTATA,0.192 ± 0.026
18,CCTACCCC,0.0896 ± 0.026
19,TAACGGGA,-0.0715 ± 0.059
20,GTTTTACA,0.0874 ± 0.0056
21,CCACGGGG,-0.281 ± 0.017
22,CGGTTTTC,0.00594 ± 0.054
23,AAAGTATA,0.315 ± 0.012
24,CTAGGCGA,-0.155 ± 0.071
25,CAATTCAA,0.0283 ± 0.0014

row,Sequence,PBM 8-mer E-score
1,TAAAAACA,0.171 ± 0.018
2,ACCCGCCC,0.172 ± 0.024
3,AATGCATC,0.129 ± 0.082
4,ATAATGTC,0.0566 ± 0.18
5,CACATGCG,0.172 ± 0.11
6,TACAAATA,0.313 ± 0.007
7,GCAATAAA,0.0786 ± 0.0037
8,TTAAGGAA,0.0354 ± 0.0092
9,ACTTCAAT,0.173 ± 0.027
10,CTCCATTC,0.102 ± 0.029
11,AGTATTAG,0.0793 ± 0.032
12,AAACAAAA,0.211 ± 0.061
13,GTTCAATA,0.159 ± 0.039
14,CATATAAA,0.329 ± 0.056
15,GATGAATC,0.0791 ± 0.018
16,TCTAGCCA,-0.0192 ± 0.021
17,ACACATGA,0.148 ± 0.068
18,AATAATAC,0.16 ± 0.018
19,ATATGATA,0.273 ± 0.081
20,CAGTTAGG,0.0928 ± 0.049
21,GAGTGACC,-0.141 ± 0.015
22,GAATATTC,0.195 ± 0.08
23,ATTATTAG,0.247 ± 0.061
24,CAACGTGG,0.11 ± 0.046
25,CACATACA,0.112 ± 0.072

row,Sequence,PBM 8-mer E-score
1,AATAATTC,0.179 ± 0.12
2,TAATTGTA,0.146 ± 0.091
3,TGGCAAAA,-0.0471 ± 0.026
4,CTGTATAA,0.191 ± 0.029
5,TAAGATAA,0.0507 ± 0.17
6,ATGTGTCC,0.0398 ± 0.026
7,GTAATATA,0.267 ± 0.012
8,ACACTGTG,0.0421 ± 0.2
9,TGTGAAAA,0.289 ± 0.071
10,CGGCGGAC,-0.282 ± 0.091
11,AAACACGC,0.198 ± 0.0045
12,CCATGTTA,0.109 ± 0.039
13,AATCAGCC,-0.00374 ± 0.048
14,AACGCCAC,-0.111 ± 0.023
15,GGGTCAAC,-0.0771 ± 0.079
16,AGGGGGCA,-0.0171 ± 0.019
17,ATTCTATG,0.109 ± 0.0098
18,CGGCGACC,-0.159 ± 0.097
19,CAATCGTA,0.18 ± 0.038
20,AGACGGGA,-0.0877 ± 0.053
21,ACTAATAA,0.222 ± 0.015
22,ACAATACT,0.174 ± 0.049
23,GCGTGCAA,0.0854 ± 0.022
24,ACGGTGCT,-0.0206 ± 0.018
25,ATCTGGAG,-0.0378 ± 0.089

row,Sequence,PBM 8-mer E-score
1,TATGCCCA,-0.151 ± 0.043
2,CACATGGC,0.269 ± 0.088
3,AGAAATAC,0.0602 ± 0.05
4,CATGGTAA,0.297 ± 0.052
5,ATTCGTGC,0.0424 ± 0.086
6,CAAGTATA,0.187 ± 0.011
7,GTACTCCA,-0.0757 ± 0.025
8,CGCCGACC,-0.14 ± 0.057
9,TGTACACA,0.251 ± 0.073
10,ATCCTGAC,-0.115 ± 0.039
11,GACGTAAC,0.0633 ± 0.061
12,AGACCCCA,0.177 ± 0.046
13,AAAAAGGC,0.218 ± 0.093
14,GGGCCACA,-0.0874 ± 0.078
15,AACACGGG,0.0469 ± 0.0099
16,CCGTGCAG,-0.128 ± 0.047
17,AGGTTTCA,-0.031 ± 0.018
18,AAAACATG,0.279 ± 0.027
19,AAGTGATG,0.129 ± 0.12
20,AGGTGCAT,0.0164 ± 0.091
21,ACGGTGTG,-0.143 ± 0.056
22,ATATTAAA,0.326 ± 0.0046
23,GTAACGTA,0.0209 ± 0.03
24,CATAATTA,0.237 ± 0.031
25,GTTTTGTA,0.254 ± 0.012

row,Sequence,PBM 8-mer E-score
1,ACCACCGC,-0.0018 ± 0.023
2,CTGTGTTA,0.0692 ± 0.087
3,ACCCCGCC,0.27 ± 0.04
4,AACGAGGT,-0.0494 ± 0.052
5,CTTTGAAA,0.159 ± 0.0086
6,CAACAATC,0.0661 ± 0.052
7,CAATGTGA,0.148 ± 0.0073
8,ACAACCCC,0.0696 ± 0.03
9,ACGCACGC,0.174 ± 0.014
10,GCCAAGCC,-0.109 ± 0.012
11,CCTGTGAC,-0.0438 ± 0.0042
12,GTCATAAA,0.193 ± 0.01
13,ACATGTAT,0.307 ± 0.067
14,CACACGCA,0.0877 ± 0.054
15,GCCCTCGA,-0.118 ± 0.0058
16,AAACTAAC,0.121 ± 0.026
17,AATACAAG,0.137 ± 0.0018
18,AACGTGAA,0.0196 ± 0.026
19,AATACCTA,0.214 ± 0.067
20,GAAACATA,0.249 ± 0.1
21,CGCGTTAG,-0.0996 ± 0.017
22,AGACCAGA,-0.0423 ± 0.084
23,AAAGATCG,-0.152 ± 0.035
24,ATGACTGG,-0.0322 ± 0.039
25,ATTGCAGA,-0.0371 ± 0.034

row,Sequence,PBM 8-mer E-score
1,CACATATA,0.325 ± 0.081
2,CGAGCACC,-0.226 ± 0.0053
3,CGACGTGC,-0.0517 ± 0.017
4,AACGTGGG,0.184 ± 0.14
5,CCAATAAA,0.266 ± 0.026
6,ACGTGCAG,0.252 ± 0.00027
7,ATGTGATA,0.24 ± 0.12
8,AAAGACGG,0.0825 ± 0.019
9,AAACGGCT,-0.0843 ± 0.069
10,ACCATATC,0.0503 ± 0.19
11,TCGGAACA,-0.0705 ± 0.069
12,CATGCGTA,0.259 ± 0.15
13,ATAATATC,0.257 ± 0.035
14,CTCGGTTC,-0.185 ± 0.018
15,GATATAAA,0.139 ± 0.03
16,ACGTGGAT,0.342 ± 0.012
17,CTTATTTA,0.0812 ± 0.083
18,CGCCCTGA,-0.0272 ± 0.05
19,AAAGATAG,0.0409 ± 0.14
20,ATAACTAC,0.2058 ± 0.0013
21,GCGCGAAC,-0.0762 ± 0.17
22,CACGATAA,0.17 ± 0.024
